Assay outcomes (PubChem)
Most compounds without a hit are left out; they make up all but 20% or so of the library.
Pf growth 48h: P. falciparum growth inhibition at 48 hours (one generation). P. falciparum luciferase growth in erythrocytes, 48 h. Potency, µM (doses to about 28.7 µM), for inactives: at the top dose activity change, negative = inhibition, actives largely listed as inhibitors. 310,000 compounds, 5.9% hits. AID 504832; also: potency is read from the fitted curve at half-maximal effect; % is scaled to controls: 0 for no effect and ±100 for the full control effect
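Growth was read as firefly luciferase luminescence after a 48 h, 37 C, 5% CO2 exposure of compounds to reporter-bearing P. falciparum cultures (0.1% parasitemia, 2% hematocrit final) in Albumax-supplemented RPMI 1640.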
HCMV antiviral: inhibitors of human cytomegalovirus | HFF cells, HCMV-luciferase reporter, 72 h; active compounds read low | activity change, negative = inhibition, % at 57.5 µM | 410,000 compounds, 4.5% hits | AID 1259415; in the data active = activity change below about -60%; inconclusive = no clear call, values can overlap the other calls; inactive = above about -39%; also: % is scaled to controls: 0 for no effect and ±100 for the full control effect
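Two compound doses tested in HFFs infected with HCMV-luciferase, MOI 1 PFU/cell, 72 h at 37C. Lysate luminescence read with OneGlo; data normalized against buffer-only and 10uM Salinomycin inhibitor controls.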
Cycloheximide cs: counter-screen hit for Shiga toxin inhibitors, cycloheximide; cell reporter, cycloheximide protein synthesis inhibition counterscreen; 300,000 compounds, 12% hits; AID 2314; max response, %; in the data active = max response mostly above about 13%, no sharp cut-off; inactive = mostly below about 14%; also: read at 38.3 µM for the half of the compounds with a filed dose; 0% is about no effect
Pf growth 96h: P. falciparum growth inhibition at 96 hour, primary screen for plastid delayed-death inhibitors. P. falciparum luciferase reporter growth, 96 h. Potency, µM (series often up to 28.7 µM), for inactives: at the top dose activity change, negative = inhibition, most hits filed as inhibitors. 320,000 compounds, 6.9% hits. AID 504834; also: potency is read from the fitted curve at half-maximal effect; % is scaled to controls: 0 for no effect and ±100 for the full control effect
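Parasite growth measured via integrated firefly luciferase reporter in P. falciparum. Infected erythrocytes at 2% hematocrit, 0.05% parasitemia final were treated 96 hours at 37 C under 5% CO2, and luminescence was read.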
Shiga toxin inh: inhibitors of Shiga toxin in Vero cells | Vero cells, Shiga toxin protein synthesis inhibition reporter | 290,000 compounds, 9.2% hits | AID 2315 | inhibition, % at 38.7 µM; in the data active = inhibition mostly above about 28%, no sharp cut-off; inactive = mostly below about 43%; also: 0% is about no effect
Starred values were filed as active, the others as inactive; i = inactive; ? = inconclusive; · = not tested or not shown; + = active, no number; [ ] = dose if it differs, or a comment. Unless noted, calls follow the shape of the dose curve; as a rule, active = well fitted inhibition curve with a large enough effect; inconclusive = small, poorly fitted or top-dose-only effect, or another doubt; inactive = no such curve, though single readings can be large or run the other way.

SMILES	Pf growth 48h	HCMV antiviral	Cycloheximide cs	Pf growth 96h	Shiga toxin inh
N=c1c(C(=O)NC2CCCCC2)cc2c(=O)n3ccccc3nc2n1Cc1ccco1	3.7µM*	31	-4	13%	6
COc1cc(-c2nnc(SCC3(c4ccccc4)OCCO3)o2)cc(OC)c1OC	13µM*	12	1	5.2µM*	11
CCOC(=O)/C(=C\c1ccc(Cl)cc1)c1nc2sc(C)c(C)c2c(=O)[nH]1	?	-75*	1	?	-4
COC(=O)NNC(=S)Nc1ccc(Br)cc1	-2%[5.75 µM]	6	2	?	-8
COc1ccc(N(C(=O)c2cc(OC)c(OC)c(OC)c2)S(=O)(=O)c2ccc(C)cc2)cc1	·	-15	·	·	·
Cc1onc(-c2ccccc2)c1C(=O)OCC(=O)c1ccccc1	-1%	-5	-3	·	-11
Cc1ccccc1NC(=O)C(C)Sc1nnc(CN2CCCC2)n1Cc1ccccc1 (centres undefined)	·	-36	·	·	·
O=C(Nc1cccc2ccccc12)c1ccc(F)cc1	32%	0	44*	45%	52*
O=C(OCCNc1ccc(C(F)(F)F)cc1[N+](=O)[O-])c1cc2ccccc2oc1=O	53%	8	18*	1%	2
COc1ccc(Cc2nc3ccc(C(=O)N4CCCC4)cc3o2)cc1	?	108	70*	-85%	106*
COc1cccc(-c2nc(CS(=O)CC(=O)NC3CCCCC3)c(C)o2)c1 (centres undefined)	-14%	0	-2	?	11
COc1cccc(-c2nc3c(c(SCc4ccccc4)n2)Cc2c(CO)cnc(C)c2O3)c1	·	-33	·	·	·
O=C(Nc1cccc(C(F)(F)F)c1)C1CCN(c2nnc(-n3cccc3)s2)CC1	·	17	·	·	·
COCCN(CCOC)c1cc(C)c(C#N)c2nc3ccccc3n12	?	22	-2	10µM*	12
COc1ccc(-n2c(C)c(C(C)=O)c(C(C)=O)c2C)cc1	-8%	-24	-5	·	-18
Cc1cc(=O)cc(C)n1-c1ccc(F)cc1F	12%	0	10	6%	-6
CC(=O)c1sc(NC(=O)c2ccc(Br)o2)nc1C	129%	58	38*	?	34*
Brc1ccc(-c2cn3ccccc3n2)cc1	380%	68	35*	-19%	52*
CCCS(=O)(=O)Nc1cccc(-c2nc3cccnc3s2)c1	24%	3	28*	12%	57*
COc1cccc(OC)c1C(=O)NNS(=O)(=O)c1ccc2ccccc2c1	3%	-38	1	?	-4
CCOc1ccccc1N(C)C(=O)Cn1cnc2sc(C)c(S(=O)(=O)N3CCC(C)CC3)c2c1=O	·	-3	·	·	·
O=C(Cc1ccc(Cl)cc1)NNC(=S)NC(=O)c1cccs1	7%	-19	9	27%	34*
CC(C)Oc1cc(O)c2c(=O)c(-c3ccc(O)cc3)coc2c1	86%	?	30*	2.9µM*	82*
C/C(Cn1nnc([N+](=O)[O-])n1)=N\NC(=O)c1ccc(Cl)c(Cl)c1	?	-6	-1	?	-17
CC(C(=O)Nc1ccc2c(c1)OCO2)N(C)CC(=O)Nc1ccccc1Cl (centres undefined)	·	-17	·	·	·
SMILES	Pf growth 48h	HCMV antiviral	Cycloheximide cs	Pf growth 96h	Shiga toxin inh
C[C@H](O)[C@@H](C(=O)N1CCN(C(=O)OC(C)(C)C)CC1)n1cc(CCCCNC(=O)OC(C)(C)C)nn1	-2%	-18	-2	9%	35
Cc1cc(Nc2cccc(C(F)(F)F)c2)n2nc(C)nc2n1	?	18	-2	0%	-11
CCSc1nnc(C)c2ccccc12	49%	-8	-5	?	-16
CCCN(CCC)S(=O)(=O)c1ccc(C(=O)Nc2nc3c(s2)CCc2ccccc2-3)cc1	-19%	-72*	-2	?	-7
COc1ccccc1/C=C/C=N/N1CCN(c2ccccn2)CC1	?	-64*	-4	25%	-9
Cc1ccc(Oc2cccc3c2S(=O)(=O)N([C@H](C)c2ccccc2)C[C@@H](COCc2ccccc2)O3)cc1	·	-78*	·	·	·
COc1cc(/C=C/c2nc3ccccc3c(=O)n2-c2cccc(O)c2)ccc1O	0%	0	17	-26%	59*
COc1ccccc1NC1=C(NC(C)=O)C(=O)c2ccccc2C1=O	3.7µM*	-66*	7	?	27
COc1cc(S(=O)(=O)n2nnc3ccccc32)c(OC)cc1Cl	0%	-4	-3	9.3µM*	-3
COc1ccc(C(CNC(=O)C(C)(C)Oc2ccc(Cl)cc2)N2CCCC2)cc1 (centres undefined)	?	-31	·	?	·
Cc1ccc(N(C)S(=O)(=O)c2ccc3[nH]c(=O)ccc3c2)cc1	·	-8	·	·	·
Cc1cccc(NC(=O)CN2CCN(C(=O)C3CCCO3)CC2)c1C (centres undefined)	23%	5	-1	?	-7
